High-throughput results as filed in PubChem BioAssay.
Pf growth 48h: P. falciparum growth inhibition at 48 hours (one generation); P. falciparum luciferase growth in erythrocytes, 48 h; Potency, µM (highest dose often 28.7 µM), actives largely listed as inhibitors; 5.9% of 310,000 active; AID 504832
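Parasite viability was followed by luminescence of a genomically integrated firefly luciferase. Cultures held 0.1% parasitemia at 2% hematocrit (final), incubated under 5% CO2 at 37 C.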
Pf growth 96h: inhibits malaria parasite growth, 96 h. P. falciparum luciferase reporter growth, 96 h. Potency, µM (doses to about 28.7 µM), most hits filed as inhibitors. 6.9% of 320,000 active
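Luminescence readout: decreased luciferase signal marks inhibited growth of reporter-expressing P. falciparum in infected red cells (2% hematocrit, 0.05% parasitemia final), exposed to compound two generations (96 h, 37 C, 5% CO2).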
Shiga inhibitor: inhibitors of Shiga toxin in Vero cells; Vero cells, Shiga toxin protein synthesis inhibition reporter; inhibition, % at 38.7 µM; 9.2% of 290,000 active; AID 2315; in the data active = inhibition mostly above about 28%, no sharp cut-off; inactive = mostly below about 43%
CHX counter: affects cycloheximide protein synthesis inhibition readout, counter-screen. cell reporter, cycloheximide protein synthesis inhibition counterscreen. max response, %. 12% of 300,000 active; in the data active = max response mostly above about 13%, no sharp cut-off; inactive = mostly below about 14%; also: read at 38.3 µM for the half of the compounds with a filed dose
Of the large screens only hits and unclear results are named; the others gave an inactive call. Most compounds without a hit are left out; they make up all but 21% or so of the library. Unless noted, calls follow the shape of the dose curve; as a rule, active = well fitted inhibition curve with a large enough effect; inconclusive = small, poorly fitted or top-dose-only effect, or another doubt; inactive = no such curve, though single readings can be large or run the other way.

COc1ccccc1OCC(=O)O	none
CCOC(=O)C1=C(COC(=O)C(CC)Oc2ccccc2)NC(=O)NC1C (configuration not stated)	none (no result: Shiga inhibitor, CHX counter)
Cc1ccccc1NC(=O)c1ccccn1	Shiga inhibitor 57, CHX counter 29
COc1cc(/C=N/NC(=S)Nc2cccc(Cl)c2C)ccc1OCC(=O)N1CC(C)OC(C)C1 (configuration not stated)	Pf growth 48h 9.3µM, Pf growth 96h inconclusive
CCO[C@@H]1OC(C(=O)N2CCN(Cc3ccccc3)CC2)=C[C@H](c2cn(C(C)=O)c3ccccc23)[C@H]1CCCO	Pf growth 48h 8.3µM, Pf growth 96h 8.3µM
FC(F)(F)c1cccc(N2CCN(C3CC4CCC3C4)CC2)c1 (configuration not stated)	none
COC(=O)c1ccc(CN2CCCC(CCC(=O)NCc3ccc(C)o3)C2)cc1 (configuration not stated)	Pf growth 48h inconclusive
O=C(Nc1ccc2c(c1)OCO2)C1CC(=O)N(c2ccccc2)C1 (configuration not stated)	none
CN1Cc2c(N3CCOCC3)nc3sc(C(=O)c4ccccc4)c(N)c3c2CC1(C)C	Pf growth 48h inconclusive, Pf growth 96h inconclusive
Cc1nn(C(C)C(=O)NCCc2cccs2)c(=O)c2nn(-c3ccccc3)c(C)c12 (configuration not stated)	Pf growth 96h 13µM
O=C1CCN(c2ccc([N+](=O)[O-])cc2F)CC1	none
O=C(Nc1ccc(-c2nc3cccnc3s2)cc1)c1ccc(Cl)nc1	Shiga inhibitor 68, CHX counter 34
C[n+]1ccccc1/C=N\O	Pf growth 96h inconclusive (no result: Shiga inhibitor, CHX counter)
COc1ccc(C(=O)NCC2(c3ccc(OC)c(OC)c3)CCCC2)c(OC)c1	Pf growth 48h 11.7µM, Pf growth 96h inconclusive
COc1cc(/C=N/NC(=O)c2ccc(Cl)cc2)ccc1OCC(=O)N1CC(C)OC(C)C1 (configuration not stated)	none
CC(=O)C1=C(O)C(=O)N(c2ccc(Br)cc2)C1c1cccc([N+](=O)[O-])c1 (configuration not stated)	none
CCOc1ccc(NC(=O)C2CCCN(C)C2)cc1 (configuration not stated)	none
CCCCC(=O)N1CCN(c2nc3ccc(Br)cc3s2)CC1	Shiga inhibitor 45.0, CHX counter 25.7
Cc1nc(C)c(C(=O)N2CCCC(C(=O)c3ccc(Cl)cc3C)C2)s1 (configuration not stated)	Pf growth 96h 13µM
CCOC(=O)c1c(CSc2ccccc2)oc2cc(Br)c(O)c(CN(C)C)c12	Pf growth 48h 2.6µM, Pf growth 96h inconclusive
CCOC(=O)c1ccc(NC(=O)CSc2nnnn2C2CCCCC2)cc1	none
O=c1c(Cl)c(N2CCN(c3ccc(F)cc3)CC2)cnn1C12CC3CC(CC(C3)C1)C2	Pf growth 48h 4.65µM, Pf growth 96h 4.15µM
COc1ccc(OC)c2c1cc(C(=O)N[C@H](C(=O)N1CCC(C(=O)O)CC1)C(C)C)n2C	none
CN1C=C/C(=C\c2cc[n+](C)c3ccccc23)c2ccccc21	Pf growth 48h inconclusive, Pf growth 96h 12µM
Cc1ccc(NC(=O)CCc2c[nH]c3ccccc23)nc1	Pf growth 48h inconclusive, Pf growth 96h inconclusive, Shiga inhibitor 35, CHX counter 11
O=C(c1nn(Cc2ccccc2)c(=O)c2ccccc12)N1CCN(C/C=C/c2ccccc2)CC1	Pf growth 48h 11.7µM, Pf growth 96h 7.38µM
CCOC(=O)c1cc(-c2ccc(N3CCOCC3)cc2)nn1-c1ccc(F)cc1F	Pf growth 48h 12µM, Pf growth 96h 12µM
S=C(NCc1ccco1)Nc1cccc(Cl)c1	Shiga inhibitor 32.0
Cc1ccc(S(=O)(=O)Nc2ccc(-n3cnnn3)cc2)c(C)c1	none (no result: Shiga inhibitor, CHX counter)
C=CCn1c(N2CCOCC2)nc2c1c(=O)[nH]c(=O)n2C	Pf growth 48h inconclusive
COC(c1ccccc1)c1nnc(CCC(=O)N(C)CCCC2CCCC2)o1 (configuration not stated)	Pf growth 96h inconclusive, Shiga inhibitor 46, CHX counter 27
CC(C)(C)C(=O)O/N=C(\N)COc1cccc(Cl)c1	Pf growth 48h inconclusive, Pf growth 96h inconclusive, Shiga inhibitor 99, CHX counter 44
O=c1[nH]c2ccc(Cl)cc2c(O)c1-c1ccccc1	Shiga inhibitor 77.8, CHX counter 26.9
CCOC(=O)C1(Cc2ccc(OC)cc2)CCN(C(=O)CN2CCOC2=O)CC1	none
Cc1c(-n2c(SCC(N)=O)nc3ccccc3c2=O)c(=O)n(-c2ccccc2)n1C	none
COc1ccc(OCc2cc(C(=O)N3CCC(c4ccccc4)CC3)no2)c(Cl)c1	Shiga inhibitor 105.8, CHX counter 77.6
CCc1ccc(C2c3[nH]c4ccccc4c3CCN2C(=O)CN2CCN(CC)CC2)cc1 (configuration not stated)	Pf growth 48h 10µM, Pf growth 96h inconclusive
O=C(Nc1ccccc1)c1ccc2c(c1)OCCO2	Shiga inhibitor 70, CHX counter 41
Nc1c(C(=O)N2CCOCC2)sc2nc3c(cc12)CCC3	Shiga inhibitor 68, CHX counter 26
COC(=O)c1ccccc1NC(=O)c1cc(C2CC2)on1	none
O=C(Nc1ccc2c(c1)CCC2)Nc1ccc(F)cc1F	Pf growth 96h inconclusive, Shiga inhibitor 74, CHX counter 67
COc1ccc(Nc2nc(OC)nc(OC)n2)cc1	Pf growth 48h inconclusive, Pf growth 96h inconclusive
CC(=O)Nc1ccc2c(c1)nc(C)n2-c1ccccc1	Pf growth 96h inconclusive, CHX counter 13
O=C(/C(=C/c1ccccc1)c1ccccc1)N1CCCCC1	none
Clc1ccc(-c2cc(CN3CCOCC3)no2)cc1	Shiga inhibitor 118, CHX counter 54
CC(=O)Nc1ccc(S(=O)(=O)NCCc2ccc(F)cc2)cc1	Pf growth 96h inconclusive
Cc1c(C(=O)Nc2ccc(Cl)cc2)c2ccccn2c1CCc1ccncc1	Pf growth 48h inconclusive, Pf growth 96h 9.28µM, Shiga inhibitor 38.9, CHX counter 27.6
O=C(NCCN1CCOCC1)c1cc(-c2cccc(O)c2)on1	none
O=C1c2ccccc2NC(c2ccccc2)N1/N=C/c1ccccc1 (configuration not stated)	none
Cc1cc(NS(=O)(=O)c2cn(C)nc2C)no1	Pf growth 96h inconclusive
Cc1csc(NC(=O)c2ccc(OCC3CCCO3)cc2)n1 (configuration not stated)	CHX counter 14.3
Cc1cccc(NC(=S)NNC(=O)c2nn(C)cc2Cl)c1	CHX counter 24.8
COc1ccccc1OC(=O)c1ccc2nsnc2c1	CHX counter 9.9
COC(=O)c1ccc(C(=O)OC)c(N)c1	none
CCCCNC(=O)[C@H]1C[C@H]1[C@@H](O)[C@H](CO)NC(=O)[C@H](COCc1ccccc1)NC(=O)OC(C)(C)C	none
O=C(CN1CCN(C(=O)C2COc3ccccc3O2)CC1)Nc1ccc(F)cc1 (configuration not stated)	none
CC(=O)c1ccccc1NC(=O)CCCNC(=O)c1ccc(Cl)cc1	none
COC(=O)C1=C(C)NC2=C(C(=O)CC(C)(C)C2)C1c1cnn(C)c1C (configuration not stated)	none
O=C(NC(=S)NNC(=O)c1cnccn1)c1ccc(F)cc1	Pf growth 48h 15µM
CCCOC(=O)c1ccc(Oc2cn[nH]c2-c2ccc(OCC)cc2O)cc1	Pf growth 48h 4.65µM (no result: Pf growth 96h)
